According to the supplement of paper PMC12282887:
± gives the standard deviation of the averaged measurements.

What was measured:
Experiment in all cases: promoter activity interaction Z-score (Lux/OD deviation from empty-vector control); higher = stronger promoter induction by the compound
[1] = tested on: E. coli BW25113 tolCp lux reporter
Method in brief: (§1)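 Low-copy luxCDABE promoter reporters were carried by E. coli BW25113, either wild type or lacking one of three genes, grown in 40 µl LB Lennox in 384-well plates at 37°C. Each compound was run at four 1:2 dilutions in biological duplicates, with OD600 and luminescence read every 30 min for 12 h. Integration used 0–8 h for wild type and 1–9 h for deletion strains, and wells under 10% of the median growth value were removed. Luminescence normalised to growth was fitted against a control, and the Z-transformed residual is the score.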

[2] = tested on: E. coli BW25113 acrABp lux reporter
Method in brief: as §1

[3] = tested on: E. coli BW25113 micFp lux reporter
Method in brief: as §1

[4] = tested on: E. coli BW25113 ompFp lux reporter
Method in brief: as §1

[5] = tested on: E. coli BW25113 robp lux reporter
Method in brief: as §1

[6] = tested on: E. coli BW25113 soxSp lux reporter
Method in brief: as §1

[7] = 18.3 µg/ml, genetic background: wild type
[8] = 18.3 µg/ml, genetic background: ΔmarA
[9] = 18.3 µg/ml, genetic background: Δrob
[10] = 18.3 µg/ml, genetic background: ΔsoxS
[11] = 36.5 µg/ml, genetic background: wild type
[12] = 36.5 µg/ml, genetic background: ΔmarA
[13] = 36.5 µg/ml, genetic background: Δrob
[14] = 36.5 µg/ml, genetic background: ΔsoxS
[15] = 73.1 µg/ml, genetic background: wild type
[16] = 73.1 µg/ml, genetic background: ΔmarA
[17] = 73.1 µg/ml, genetic background: Δrob
[18] = 73.1 µg/ml, genetic background: ΔsoxS
[19] = 146.1 µg/ml, genetic background: wild type
[20] = 146.1 µg/ml, genetic background: ΔmarA
[21] = 146.1 µg/ml, genetic background: Δrob

c1ccc(-c2ccccn2)nc1 [2-2-Bipyridyl]
promoter activity interaction Z-score ([1]; 9.8 µg/ml, genetic background: wild type): -0.433 ± 0.08
promoter activity interaction Z-score ([1]; 9.8 µg/ml, genetic background: ΔmarA): -0.587 ± 0.68
promoter activity interaction Z-score ([1]; 9.8 µg/ml, genetic background: Δrob): -0.425 ± 0.56
promoter activity interaction Z-score ([1]; 9.8 µg/ml, genetic background: ΔsoxS): 0.264 ± 0.45
promoter activity interaction Z-score ([1]; 19.5 µg/ml, genetic background: wild type): -1.32 ± 0.36
promoter activity interaction Z-score ([1]; 19.5 µg/ml, genetic background: ΔmarA): -0.963 ± 0.81
promoter activity interaction Z-score ([1]; 19.5 µg/ml, genetic background: Δrob): -0.8 ± 0.27
promoter activity interaction Z-score ([1]; 19.5 µg/ml, genetic background: ΔsoxS): -0.588 ± 0.17
promoter activity interaction Z-score ([1]; 39 µg/ml, genetic background: wild type): -0.831 ± 0.2
promoter activity interaction Z-score ([1]; 39 µg/ml, genetic background: ΔmarA): -1.07 ± 0.4
promoter activity interaction Z-score ([1]; 39 µg/ml, genetic background: Δrob): 0.715 ± 0.83
promoter activity interaction Z-score ([1]; 39 µg/ml, genetic background: ΔsoxS): 1.8 ± 1.5

O=C(O)CN(CCN(CC(=O)O)CC(=O)O)CC(=O)O
promoter activity interaction Z-score [2, 7]: -0.0934 ± 0.22
promoter activity interaction Z-score [2, 8]: -0.603 ± 0.65
promoter activity interaction Z-score [2, 9]: -0.36 ± 0.3
promoter activity interaction Z-score [2, 10]: -0.525 ± 0.13
promoter activity interaction Z-score [2, 11]: -0.397 ± 0.38
promoter activity interaction Z-score [2, 12]: -0.546 ± 0.64
promoter activity interaction Z-score [2, 13]: -0.8 ± 0.08
promoter activity interaction Z-score [2, 14]: -0.688 ± 0.13
promoter activity interaction Z-score [2, 15]: -0.174 ± 0.17
promoter activity interaction Z-score [2, 16]: -0.55 ± 0.59
promoter activity interaction Z-score [2, 17]: -0.865 ± 0.14
promoter activity interaction Z-score [2, 18]: -0.724 ± 0.18
promoter activity interaction Z-score [2, 19]: -0.36 ± 0.21
promoter activity interaction Z-score [2, 20]: -1.25 ± 0.29
promoter activity interaction Z-score [2, 21]: 0.682 ± 0.76
promoter activity interaction Z-score [3, 7]: 0.0311 ± 0.38
promoter activity interaction Z-score [3, 8]: 0.0253 ± 0.09
promoter activity interaction Z-score [3, 9]: -0.0661 ± 0.029
promoter activity interaction Z-score [3, 10]: 0.33 ± 0.3
promoter activity interaction Z-score [3, 11]: 0.187 ± 0.43
promoter activity interaction Z-score [3, 12]: 0.106 ± 0.075
promoter activity interaction Z-score [3, 13]: -0.0635 ± 0.073
promoter activity interaction Z-score [3, 14]: 0.413 ± 0.38
promoter activity interaction Z-score [3, 15]: 0.253 ± 0.014
promoter activity interaction Z-score [3, 16]: 0.129 ± 0.061
promoter activity interaction Z-score [3, 17]: 0.0924 ± 0.051
promoter activity interaction Z-score [3, 18]: 0.66 ± 0.28
promoter activity interaction Z-score [3, 19]: 1.76 ± 0.36
promoter activity interaction Z-score [3, 20]: 2.53 ± 1.4
promoter activity interaction Z-score [3, 21]: 2.95 ± 1.1
promoter activity interaction Z-score [4, 7]: -0.399 ± 0.35
promoter activity interaction Z-score [4, 8]: -0.581 ± 0.52
promoter activity interaction Z-score [4, 9]: -0.522 ± 0.013
promoter activity interaction Z-score [4, 10]: 0.261 ± 0.35
promoter activity interaction Z-score [4, 11]: -0.73 ± 0.2
promoter activity interaction Z-score [4, 12]: -0.519 ± 0.045
promoter activity interaction Z-score [4, 13]: -0.748 ± 0.082
promoter activity interaction Z-score [4, 14]: 0.0564 ± 0.85
promoter activity interaction Z-score [4, 15]: -1.22 ± 0.24
promoter activity interaction Z-score [4, 16]: -0.836 ± 0.33
promoter activity interaction Z-score [4, 17]: -0.994 ± 0.2
promoter activity interaction Z-score [4, 18]: 0.0122 ± 0.85
promoter activity interaction Z-score [4, 19]: -1.07 ± 0.81
promoter activity interaction Z-score [4, 20]: -1.23 ± 0.21
promoter activity interaction Z-score [4, 21]: -1.04 ± 0.81
promoter activity interaction Z-score [5, 7]: -0.212 ± 0.066
promoter activity interaction Z-score [5, 8]: -1.05 ± 0.051
promoter activity interaction Z-score [5, 9]: 0.174 ± 0.67
promoter activity interaction Z-score [5, 10]: 0.244 ± 0.58
promoter activity interaction Z-score [5, 11]: -0.656 ± 0.16
promoter activity interaction Z-score [5, 12]: -0.174 ± 0.088
promoter activity interaction Z-score [5, 13]: -0.454 ± 0.91
promoter activity interaction Z-score [5, 14]: 0.113 ± 1.1
promoter activity interaction Z-score [5, 15]: -0.785 ± 0.22
promoter activity interaction Z-score [5, 16]: -0.143 ± 0.47
promoter activity interaction Z-score [5, 17]: -0.796 ± 0.055
promoter activity interaction Z-score [5, 18]: -0.553 ± 0.47
promoter activity interaction Z-score [5, 19]: -1.32 ± 0.071
promoter activity interaction Z-score [5, 20]: -1.53 ± 0.59
promoter activity interaction Z-score [6, 7]: -0.509 ± 0.063
promoter activity interaction Z-score [6, 8]: -0.316 ± 0.052
promoter activity interaction Z-score [6, 9]: -0.315 ± 0.048
promoter activity interaction Z-score [6, 10]: -0.181 ± 0.14
promoter activity interaction Z-score [6, 11]: -0.478 ± 0.23
promoter activity interaction Z-score [6, 12]: -0.479 ± 0.017
promoter activity interaction Z-score [6, 13]: -0.494 ± 0.011
promoter activity interaction Z-score [6, 14]: -0.421 ± 0.15
promoter activity interaction Z-score [6, 15]: -0.487 ± 0.045
promoter activity interaction Z-score [6, 16]: -0.43 ± 0.35
promoter activity interaction Z-score [6, 17]: -0.698 ± 0.13
promoter activity interaction Z-score [6, 18]: -0.236 ± 0.11
promoter activity interaction Z-score [6, 19]: 1.26 ± 0.066
promoter activity interaction Z-score [6, 20]: 1.71 ± 1.1
promoter activity interaction Z-score [6, 21]: 1.4 ± 0.082
promoter activity interaction Z-score [1, 7]: 0.221 ± 0.32
promoter activity interaction Z-score [1, 8]: -0.411 ± 0.67
promoter activity interaction Z-score [1, 9]: -0.43 ± 0.067
promoter activity interaction Z-score [1, 10]: 0.426 ± 0.54
promoter activity interaction Z-score [1, 11]: 0.548 ± 0.048
promoter activity interaction Z-score [1, 12]: -0.02 ± 1
promoter activity interaction Z-score [1, 13]: -0.146 ± 0.27
promoter activity interaction Z-score [1, 14]: -0.2 ± 0.11
promoter activity interaction Z-score [1, 15]: -0.165 ± 0.86
promoter activity interaction Z-score [1, 16]: -0.102 ± 0.4
promoter activity interaction Z-score [1, 17]: -0.0689 ± 0.14
promoter activity interaction Z-score [1, 18]: 0.835 ± 0.86
promoter activity interaction Z-score [1, 19]: 1.75 ± 0.63
promoter activity interaction Z-score [1, 20]: 1.55 ± 0.38
promoter activity interaction Z-score [1, 21]: 1.79 ± 0.72
